# Measurements from PubChem BioAssay.
# The other results are listed elsewhere or left out. Active and inactive are the calls of the source.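 How the source made its calls, unless noted: active means mean inhibition above a cutoff equal to the average over all tested compounds plus one standard deviation (cut at about 70% in these data); inactive means the rest.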
# Molecular target: Photoreceptor-specific nuclear receptor (Homo sapiens) (UniProt Q9Y5X4)
# Assay: retest of NR2E3-NCOR disrupting agonists – cell-based, luminescence, CHO-S two-hybrid, confirmation (AID 624378;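 active means average inhibition above a cutoff equal to the mean inhibition of all tested compounds plus one SD, cut at about 70% in these data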;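 further: 0% = DMSO in NR2E3 cells and 100% = DMSO in cells lacking NR2E3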)
# Conditions: CHO-S mammalian two-hybrid NR2E3-NCOR, luciferase luminescence; at 3.98 µM; stronger effect = higher value
# Sequence of Photoreceptor-specific nuclear receptor (Homo sapiens) (Q9Y5X4 whole entry, looked up): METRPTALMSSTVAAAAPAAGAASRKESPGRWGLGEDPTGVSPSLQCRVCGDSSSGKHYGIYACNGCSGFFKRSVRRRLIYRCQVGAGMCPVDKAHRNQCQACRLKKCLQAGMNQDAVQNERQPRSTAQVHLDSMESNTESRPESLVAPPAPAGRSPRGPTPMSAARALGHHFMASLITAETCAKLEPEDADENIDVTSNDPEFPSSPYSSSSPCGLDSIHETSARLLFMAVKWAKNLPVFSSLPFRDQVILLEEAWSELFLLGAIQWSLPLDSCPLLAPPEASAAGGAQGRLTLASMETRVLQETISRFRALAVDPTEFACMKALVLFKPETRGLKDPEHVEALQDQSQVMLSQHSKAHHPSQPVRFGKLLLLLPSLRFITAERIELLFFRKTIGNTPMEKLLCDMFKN
row,SMILES,inhibition
1,CCNC(=O)CCc1nc(-c2ccc(C(C)(C)C)cc2)no1,73.5% (active)
2,CN(c1ccc2nc3ccccc3c(=O)n2n1)C1CCCCC1,43.9% (inactive)
3,COc1cc(NC(=O)c2ccccc2NS(=O)(=O)c2ccc(Cl)s2)cc(OC)c1,99.6% (active)
4,COc1cccc(/C=N/Nc2ncc(C(F)(F)F)cc2Cl)c1O,83% (active)
5,Cn1nccc1C(=O)NC1CCCc2c1cnn2-c1ccc(F)cc1F (stereo unspecified),96.4% (active)
6,COc1ccc(C(=O)Nc2ccccc2C(=O)N/N=C/c2ccc(O)c(OC)c2)cc1,42.1% (inactive)

# Tested on: not listed separately
# Assay: nonselective effects on VP16 transactivation – cell-based, luminescence, CHO-S, high throughput, counter-screen for NR2E3 agonist project, confirmation (AID 624379);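 further: luciferase from a UAS reporter driven by GAL4-VP16 transactivation; 0% = DMSO with VP16-transfected cells and 100% = DMSO with cells lacking VP16; higher means less reporter light so more repression of VP16 activity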
# Conditions: CHO-S GAL4-VP16 luciferase reporter, at 3.98 µM, stronger effect = higher value
row,SMILES,inhibition
1,CCNC(=O)CCc1nc(-c2ccc(C(C)(C)C)cc2)no1,77.8% (active)
2,CN(c1ccc2nc3ccccc3c(=O)n2n1)C1CCCCC1,10.8% (inactive)
3,COc1cc(NC(=O)c2ccccc2NS(=O)(=O)c2ccc(Cl)s2)cc(OC)c1,90.3% (active)
4,COc1cccc(/C=N/Nc2ncc(C(F)(F)F)cc2Cl)c1O,75.5% (active)
5,Cn1nccc1C(=O)NC1CCCc2c1cnn2-c1ccc(F)cc1F (stereo unspecified),86.3% (active)
6,COc1ccc(C(=O)Nc2ccccc2C(=O)N/N=C/c2ccc(O)c(OC)c2)cc1,-33% (inactive)

# Tested on: not listed separately
# Assay: StAR promoter reporter inhibitors, counter-screen for LRH-1 inverse agonist project, cell-based, luminescence, high throughput (AID 651611; in the data active means inhibition above about 28%)
# Conditions: StAR promoter luciferase reporter counterscreen, at 3.6 µM, stronger effect = higher value
row,SMILES,inhibition
1,CN(c1ccc2nc3ccccc3c(=O)n2n1)C1CCCCC1,59.8% (active)
2,Cc1cccc(NC(=O)c2ccc([N+](=O)[O-])o2)c1,21.1% (inactive)
3,Cn1nccc1C(=O)NC1CCCc2c1cnn2-c1ccc(F)cc1F (stereo unspecified),20.2% (inactive)
4,C[C@@H]1C[C@@H]2O[C@H]2/C=C\C=C\C(=O)Cc2c(Cl)c(O)cc(O)c2C(=O)O1,55.7% (active)
5,COc1ccc(C(=O)Nc2ccccc2C(=O)N/N=C/c2ccc(O)c(OC)c2)cc1,19% (inactive)

# Molecular target: Nuclear receptor subfamily 5 group A member 2 (Homo sapiens) (UniProt O00482)
# Assay: NR5A2 activity suppression in reporter cells – cell-based, luminescence, confirmation (AID 651613; in the data active means inhibition above about 42%;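 further: HEK293T cells co-transfected with LRH-1 and StAR promoter luciferase reporter; 0% = vehicle wells and 100% = parental cells lacking receptor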)
# Conditions: cell-based LRH-1 luciferase reporter, inverse agonism; at 3.6 µM; stronger effect = higher value
# Sequence of Nuclear receptor subfamily 5 group A member 2 (Homo sapiens) (O00482 whole entry, looked up): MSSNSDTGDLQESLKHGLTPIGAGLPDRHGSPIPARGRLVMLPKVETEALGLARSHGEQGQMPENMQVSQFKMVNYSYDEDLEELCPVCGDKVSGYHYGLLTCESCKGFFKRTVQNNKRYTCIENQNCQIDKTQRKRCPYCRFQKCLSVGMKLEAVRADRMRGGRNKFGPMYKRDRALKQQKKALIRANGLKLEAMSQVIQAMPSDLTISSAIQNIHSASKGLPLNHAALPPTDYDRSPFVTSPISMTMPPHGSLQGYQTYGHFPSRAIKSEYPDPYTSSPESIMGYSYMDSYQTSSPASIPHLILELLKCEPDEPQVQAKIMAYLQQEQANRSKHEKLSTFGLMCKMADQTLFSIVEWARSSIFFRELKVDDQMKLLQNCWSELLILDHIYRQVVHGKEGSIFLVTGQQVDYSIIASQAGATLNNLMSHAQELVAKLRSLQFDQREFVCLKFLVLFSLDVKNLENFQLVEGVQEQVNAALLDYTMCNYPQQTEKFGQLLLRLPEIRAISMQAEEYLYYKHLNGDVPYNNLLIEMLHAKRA
row,SMILES,inhibition
1,CN(c1ccc2nc3ccccc3c(=O)n2n1)C1CCCCC1,14.8% (inactive)
2,Cc1cccc(NC(=O)c2ccc([N+](=O)[O-])o2)c1,58.8% (active)
3,Cn1nccc1C(=O)NC1CCCc2c1cnn2-c1ccc(F)cc1F (stereo unspecified),62.8% (active)
4,C[C@@H]1C[C@@H]2O[C@H]2/C=C\C=C\C(=O)Cc2c(Cl)c(O)cc(O)c2C(=O)O1,68.5% (active)
5,COc1ccc(C(=O)Nc2ccccc2C(=O)N/N=C/c2ccc(O)c(OC)c2)cc1,-69.7% (inactive)

# Molecular target: Steroidogenic factor 1 (Homo sapiens) (UniProt Q13285)
# Assay: inverse agonism at SF1 nuclear receptor – cell-based, luminescence, high throughput, counter-screen for LRH-1 inverse agonist project (AID 651614; in the data active means inhibition above about 44%;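 further: cells cotransfected with StAR promoter reporter and SF1 expression vector; 0% = vehicle on cells with receptor and 100% = vehicle on cells lacking receptor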)
# Conditions: cell-based SF1 luciferase reporter, at 3.6 µM, stronger effect = higher value
# Sequence of Steroidogenic factor 1 (Homo sapiens) (Q13285 whole entry, looked up): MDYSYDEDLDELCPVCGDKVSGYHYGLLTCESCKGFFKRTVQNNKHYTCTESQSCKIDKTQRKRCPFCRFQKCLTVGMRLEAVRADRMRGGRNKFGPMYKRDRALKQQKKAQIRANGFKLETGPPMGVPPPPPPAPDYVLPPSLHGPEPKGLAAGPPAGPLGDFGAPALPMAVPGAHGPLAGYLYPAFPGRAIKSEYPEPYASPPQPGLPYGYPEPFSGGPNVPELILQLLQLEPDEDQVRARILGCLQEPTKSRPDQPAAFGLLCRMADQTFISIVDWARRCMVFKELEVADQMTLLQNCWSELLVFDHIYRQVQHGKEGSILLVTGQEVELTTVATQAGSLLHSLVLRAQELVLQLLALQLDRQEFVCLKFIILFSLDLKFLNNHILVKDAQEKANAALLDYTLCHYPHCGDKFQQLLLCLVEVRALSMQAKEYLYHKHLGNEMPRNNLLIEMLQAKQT
row,SMILES,inhibition
1,CN(c1ccc2nc3ccccc3c(=O)n2n1)C1CCCCC1,57.6% (active)
2,Cc1cccc(NC(=O)c2ccc([N+](=O)[O-])o2)c1,57% (active)
3,Cn1nccc1C(=O)NC1CCCc2c1cnn2-c1ccc(F)cc1F (stereo unspecified),67.1% (active)
4,C[C@@H]1C[C@@H]2O[C@H]2/C=C\C=C\C(=O)Cc2c(Cl)c(O)cc(O)c2C(=O)O1,56.9% (active)
5,COc1ccc(C(=O)Nc2ccccc2C(=O)N/N=C/c2ccc(O)c(OC)c2)cc1,11.7% (inactive)

# Tested on: not listed separately
# Assay: compounds suppressing VP16-driven luciferase signal – cell-based, luminescence, high throughput, counter-screen for LRH-1 inverse agonist project (AID 651615; in the data active means inhibition above about 33%)
# Conditions: Gal4-VP16 luciferase reporter cells, at 3.6 µM, stronger effect = higher value
row,SMILES,inhibition
1,CN(c1ccc2nc3ccccc3c(=O)n2n1)C1CCCCC1,18% (inactive)
2,Cc1cccc(NC(=O)c2ccc([N+](=O)[O-])o2)c1,-13.2% (inactive)
3,Cn1nccc1C(=O)NC1CCCc2c1cnn2-c1ccc(F)cc1F (stereo unspecified),57.1% (active)
4,C[C@@H]1C[C@@H]2O[C@H]2/C=C\C=C\C(=O)Cc2c(Cl)c(O)cc(O)c2C(=O)O1,79.3% (active)
5,COc1ccc(C(=O)Nc2ccccc2C(=O)N/N=C/c2ccc(O)c(OC)c2)cc1,-41.2% (inactive)

# Tested on: transactivating tegument protein VP16 (Human herpesvirus 1)
# Assay: compounds suppressing VP16-driven luciferase signal – cell-based, luminescence, single concentration, counter-screen for SRC2 inhibitor project (AID 652007; in the data active means inhibition above about 36%)
# Conditions: cell-based VP16 transactivation luciferase reporter, at 8.9 µM, stronger effect = higher value
row,SMILES,inhibition
1,CN(c1ccc2nc3ccccc3c(=O)n2n1)C1CCCCC1,50.9% (active)
2,CCOc1cc(C(=O)N2CCc3cc(OC)c(OC)cc3C2)ccc1OC(F)F,-28% (inactive)
3,COc1ccc(C(=O)Nc2ccccc2C(=O)N/N=C/c2ccc(O)c(OC)c2)cc1,64.8% (active)

# Molecular target: Nuclear receptor coactivator 2 (Homo sapiens) (UniProt Q15596)
# Assay: inhibition of GAL4-SRC2 driven luciferase expression – cell-based, luminescence, HEK293, triplicate, confirmation (AID 652008;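 active means mean inhibition above 46.5%, the solvent-only control mean plus 3 SD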;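 further: 0% = DMSO-treated cells and 100% = Gossypol at 36 µM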)
# Conditions: HEK293 GAL4-SRC2 luciferase reporter, at 8.9 µM, stronger effect = higher value
# Sequence of Nuclear receptor coactivator 2 (Homo sapiens) (Q15596 whole entry, looked up, the tested form may be a part): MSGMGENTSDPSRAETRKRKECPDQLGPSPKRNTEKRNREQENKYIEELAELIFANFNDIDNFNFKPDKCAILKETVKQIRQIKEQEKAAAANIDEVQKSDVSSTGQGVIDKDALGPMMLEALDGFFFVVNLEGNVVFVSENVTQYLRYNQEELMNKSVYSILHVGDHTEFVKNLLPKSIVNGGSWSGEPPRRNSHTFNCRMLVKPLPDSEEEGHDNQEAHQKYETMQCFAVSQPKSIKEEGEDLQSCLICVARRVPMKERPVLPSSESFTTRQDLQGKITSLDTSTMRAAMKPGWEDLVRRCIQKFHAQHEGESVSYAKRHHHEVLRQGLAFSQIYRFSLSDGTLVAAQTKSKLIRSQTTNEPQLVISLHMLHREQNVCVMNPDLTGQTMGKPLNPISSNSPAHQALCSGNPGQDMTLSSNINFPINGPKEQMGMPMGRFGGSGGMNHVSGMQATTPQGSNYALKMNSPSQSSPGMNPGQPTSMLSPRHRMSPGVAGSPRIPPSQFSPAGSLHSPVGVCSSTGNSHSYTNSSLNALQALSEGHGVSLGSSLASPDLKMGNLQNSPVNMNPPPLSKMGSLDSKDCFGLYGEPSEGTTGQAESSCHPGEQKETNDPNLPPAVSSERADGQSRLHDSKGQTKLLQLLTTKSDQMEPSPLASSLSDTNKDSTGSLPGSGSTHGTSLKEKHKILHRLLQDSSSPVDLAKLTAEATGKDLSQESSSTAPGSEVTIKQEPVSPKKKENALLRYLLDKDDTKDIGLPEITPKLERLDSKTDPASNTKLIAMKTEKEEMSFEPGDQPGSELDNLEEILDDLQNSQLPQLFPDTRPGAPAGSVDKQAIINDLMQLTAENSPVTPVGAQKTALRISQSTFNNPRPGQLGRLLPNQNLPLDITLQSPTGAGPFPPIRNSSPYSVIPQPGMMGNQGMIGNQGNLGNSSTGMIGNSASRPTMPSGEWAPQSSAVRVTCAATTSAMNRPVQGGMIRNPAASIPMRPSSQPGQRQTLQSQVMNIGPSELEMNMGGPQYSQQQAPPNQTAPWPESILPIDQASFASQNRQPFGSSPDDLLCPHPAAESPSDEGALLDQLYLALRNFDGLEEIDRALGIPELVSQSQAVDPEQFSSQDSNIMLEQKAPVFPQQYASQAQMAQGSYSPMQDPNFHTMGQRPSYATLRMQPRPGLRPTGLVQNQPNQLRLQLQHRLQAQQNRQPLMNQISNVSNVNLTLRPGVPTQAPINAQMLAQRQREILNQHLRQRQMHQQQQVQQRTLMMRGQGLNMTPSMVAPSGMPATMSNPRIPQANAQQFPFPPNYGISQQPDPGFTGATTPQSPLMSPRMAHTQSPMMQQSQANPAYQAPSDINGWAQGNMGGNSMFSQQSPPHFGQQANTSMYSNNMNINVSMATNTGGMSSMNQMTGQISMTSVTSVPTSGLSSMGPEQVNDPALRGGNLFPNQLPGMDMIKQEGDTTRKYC
row,SMILES,inhibition
1,CN(c1ccc2nc3ccccc3c(=O)n2n1)C1CCCCC1,86% (active)
2,CCOc1cc(C(=O)N2CCc3cc(OC)c(OC)cc3C2)ccc1OC(F)F,14.7% (inactive)
3,COc1ccc(C(=O)Nc2ccccc2C(=O)N/N=C/c2ccc(O)c(OC)c2)cc1,59.3% (active)

# Tested on: not listed separately
# Assay: VP16-driven transactivation reporter suppression – cell-based, luminescence, HEK293, counter-screen for COUP-TFII antagonist project (AID 687007; in the data active means inhibition above about 13%)
# Conditions: HEK293 Gal4-VP16 luciferase reporter, at 8.5 µM, stronger effect = higher value
row,SMILES,inhibition
1,CN(c1ccc2nc3ccccc3c(=O)n2n1)C1CCCCC1,64.8% (active)
2,Cn1nccc1C(=O)NC1CCCc2c1cnn2-c1ccc(F)cc1F (stereo unspecified),-3.41% (inactive)
3,C[C@@H]1C[C@@H]2O[C@H]2/C=C\C=C\C(=O)Cc2c(Cl)c(O)cc(O)c2C(=O)O1,64.3% (active)
4,COc1ccc(C(=O)Nc2ccccc2C(=O)N/N=C/c2ccc(O)c(OC)c2)cc1,7.03% (inactive)

# Molecular target: COUP transcription factor 2 (Homo sapiens) (UniProt P24468)
# Assay: retest of COUP-TFII reporter suppressors – cell-based, luciferase reporter, HEK293, triplicate, confirmation (AID 687008;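 active means mean inhibition over three repeats above a set limit taken from the earlier primary screen, cut at about 38% in these data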;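 further: 100% = cells given the luciferase reporter alone without the COUP-TF2 vector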)
# Conditions: HEK293 NGFI-A luciferase reporter, luminescence; at 8.5 µM; stronger effect = higher value
# Sequence of COUP transcription factor 2 (Homo sapiens) (P24468 whole entry, looked up): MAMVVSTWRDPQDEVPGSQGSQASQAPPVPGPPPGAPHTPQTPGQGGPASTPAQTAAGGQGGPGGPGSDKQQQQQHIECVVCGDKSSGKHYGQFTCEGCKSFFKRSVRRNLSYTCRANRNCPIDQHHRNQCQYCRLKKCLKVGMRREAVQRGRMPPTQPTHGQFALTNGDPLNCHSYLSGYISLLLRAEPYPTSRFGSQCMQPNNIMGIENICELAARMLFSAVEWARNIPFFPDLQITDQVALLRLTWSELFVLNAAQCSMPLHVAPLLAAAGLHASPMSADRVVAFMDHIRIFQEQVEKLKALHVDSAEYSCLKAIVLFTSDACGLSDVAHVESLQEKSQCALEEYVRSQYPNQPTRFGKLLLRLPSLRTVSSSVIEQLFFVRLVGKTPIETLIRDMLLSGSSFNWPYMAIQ
row,SMILES,inhibition
1,CN(c1ccc2nc3ccccc3c(=O)n2n1)C1CCCCC1,87.9% (active)
2,Cn1nccc1C(=O)NC1CCCc2c1cnn2-c1ccc(F)cc1F (stereo unspecified),62.2% (active)
3,C[C@@H]1C[C@@H]2O[C@H]2/C=C\C=C\C(=O)Cc2c(Cl)c(O)cc(O)c2C(=O)O1,68% (active)
4,COc1ccc(C(=O)Nc2ccccc2C(=O)N/N=C/c2ccc(O)c(OC)c2)cc1,75.2% (active)
